FLuc counter – inhibits or activates purified firefly luciferase, miR-21 counter-screen. 360,000 tested, 6.9% active. purified FLuc, Km substrates, luminescence inhibition. Potency, µM (series often up to 57.5 µM), without a hit: top-dose activity change, negative = inhibition, actives largely listed as inhibitors. P08659;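 further: plate controls were vehicle for no effect and reference inhibitor for full effect; nearly all actives have a fitted effect of over 55% in size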
Target sequence (P08659 whole entry, looked up): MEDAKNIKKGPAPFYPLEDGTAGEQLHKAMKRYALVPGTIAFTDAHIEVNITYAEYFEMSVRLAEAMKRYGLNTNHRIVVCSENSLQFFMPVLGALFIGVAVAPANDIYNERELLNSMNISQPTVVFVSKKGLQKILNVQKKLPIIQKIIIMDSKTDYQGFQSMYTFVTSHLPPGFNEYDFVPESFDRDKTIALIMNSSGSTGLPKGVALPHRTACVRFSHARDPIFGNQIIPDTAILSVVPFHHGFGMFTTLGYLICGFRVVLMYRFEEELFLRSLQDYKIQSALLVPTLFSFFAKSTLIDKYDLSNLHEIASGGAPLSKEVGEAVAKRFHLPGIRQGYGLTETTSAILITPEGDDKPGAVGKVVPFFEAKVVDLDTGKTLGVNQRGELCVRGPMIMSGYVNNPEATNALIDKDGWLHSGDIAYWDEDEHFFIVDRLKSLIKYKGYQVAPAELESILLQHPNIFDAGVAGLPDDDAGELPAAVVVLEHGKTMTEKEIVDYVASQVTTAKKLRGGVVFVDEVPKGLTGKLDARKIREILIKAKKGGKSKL
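Purified P. pyralis luciferase (10nM final) with 10uM D-luciferin and 10uM ATP (Km levels) in 50mM Tris acetate pH 7.5, 10mM Mg acetate, 0.01% Tween-20, 0.05% BSA; qHTS 6-point titration, ~60 µM downward; luminescence read.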
SMN2 splice enh – increases expression of the SMN2 splice variant. HEK293 SMN2-luciferase splicing reporter, luminescence, 30-36 h. Potency, µM (titrated, usually from 46.1 µM), for inactives: at the top dose activity change, positive = activation, most hits filed as activators. 210,000 tested, 2.8% active; further: % of control where 0% means no effect; nearly all actives have a fitted effect of over 55% in size
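HEK293 cells carry an SMN2 […]–luciferase reporter in which exon 7 inclusion puts luciferase in frame. Cells were plated 10-12 h before compound addition, then incubated 30-36 h at 37C. ONE-Glo luminescence was read; sodium butyrate at 4.5 mM final served as control.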
ELG1 genotox – induces genotoxicity in HEK293T cells with luciferase-tagged ELG1; 330,000 tested, 1.3% active; Potency, µM (highest dose often 46 µM), for the others: top-dose activity change, positive = activation, actives largely listed as activators; HEK293T ELG1-luciferase reporter, luminescence, 16 h; AID 504466; further: % of control where 0% means no effect; nearly all actives have a fitted effect of over 60% in size
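Step 1: seed 2,000 HEK293T ELG1-luciferase cells per well. Step 2: add compound or DMSO, incubate 16 hr at 37 °C. Step 3: ONE-Glo, 30 min at room temperature, read luminescence.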
NPC1 promoter act – activates the NPC1 promoter. Huh7 NPC1 promoter luciferase reporter, 24 h. Potency, µM (highest dose often 9.22 µM), for the others: at the top dose activation, hits mostly activators. 320,000 tested, 2.4% active; further: % of control where 0% means no effect; nearly all actives have a fitted effect of over 60% in size
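Stable NPC1-promoter luciferase Huh7 line; cpd (DMSO) 24 h, 37 °C, 5% CO2; Amplite luciferase reagent 10 min RT; luminescence readout. qHTS format.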
Rab9 prom act – Rab9 promoter activation | AID 485297 | Potency, µM (highest dose often 9.22 µM), for the others: top-dose activation, negative = inhibition, most hits filed as activators | Huh7 Rab9 promoter-luciferase reporter, luminescence, 24 h | 320,000 tested, 2.8% active; further: % of control where 0% means no effect; nearly all actives have a fitted effect of over 60% in size
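Promoter activation is measured as luciferase luminescence in Huh7 cells stably transfected with a Rab9 promoter–luciferase construct, following 24 h compound exposure at 37 °C and 10 min reagent incubation at ambient temperature.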
p53 reactivation – re-activators of mutant p53; H1299 p53-A138V BP100-luciferase reporter, luminescence, 24 h; Potency, µM (titrated, usually from 92.2 µM), inactives show at the top dose activity change, positive = activation, usual class: activators; 320,000 tested, 0.063% active; further: % of control where 0% means no effect; nearly all actives have a fitted effect of over 45% in size
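H1299 (p53-null), stable ts p53-A138V + BP100-Luc; 1000 cells/well, Opti-MEM/10% FBS; cpd 4 pt, 1:5; 24 h, 37 deg C, 5% CO2; detection reagent 10 min RT; luminescence.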
* hit, by the source's call; ? = inconclusive; . = not tested or not shown; [ ] = remark or other dose. A selection: hits, their analogues and other compounds. The true share with any hit is near 7.4%. The call rests on the fitted dose curve; in most records, active means well fitted curve in the direction sought with a large enough effect; inconclusive means small, poorly fitted or top-dose-only effect, or another doubt; inactive means no such curve, though single readings can be large; an effect the other way counts as inactive or inconclusive. Potency means the concentration at half of the fitted maximal effect.

SMILES	FLuc counter	SMN2 splice enh	ELG1 genotox	NPC1 promoter act	Rab9 prom act	p53 reactivation
CC(C)C1Oc2ccccc2C(=O)N(CC(=O)c2ccc3c(c2)OCCO3)C1=O (centres undefined)	2.4µM*	.	?	1.1µM*	1.4µM*	?
Cc1sc(NC(=O)c2ccco2)c(C(c2cccnc2)N2CCN(c3ccc(F)cc3)CC2)c1C (centres undefined)	0%	-68%	0.52µM*	-14%	-9%	-6%
COc1cccc(NC(=O)c2cc3cccc(OC)c3o/c2=N\O)c1	0.54µM*	.	?	2.8µM*	0.71µM*	?
CCOc1ccc(C(=O)NCCc2csc(-c3cccc(C)c3)n2)cc1	17µM*	.	.	.	.	.
CSc1nc2nc(-c3ccccc3)cc(=O)n2[nH]1	6.7µM*	?	?	19%	1%	18%
O=C(NC1CCSc2ccccc21)c1cc(S(=O)(=O)N2CCOCC2)ccc1Cl (centres undefined)	-8%	.	5%	-3%	0%	1%
COC(=O)c1cc(NC(=O)[C@H](CCS(C)(=O)=O)N2Cc3ccccc3C2=O)cc(C(=O)OC)c1	-6%	-4%	.	.	.	.
N#Cc1c(/N=C/c2ccc(-c3ccccc3C(=O)O)o2)sc2c1CCCC2	0.76µM*	.	15µM*	1.8µM*	0.71µM*	?
Cc1ccc(S(=O)(=O)N2CCOCC2)cc1C(=O)OCC(=O)NC1CCCC1	.	.	0%	.	.	0%
O=C(Nc1ccc2snnc2c1)Nc1cccc2ccccc12	21µM*	-8%	-1%	-4%	4%	29%
Fc1ccc(-c2csc(N3CCC(c4ccccc4)C3)n2)cc1 (centres undefined)	2.4µM*	?	17%	3.2µM*	3.5µM*	?
O=C(CSCC(=O)OCC(=O)c1ccc(Br)cc1)Nc1ccc(Br)cc1	17µM*	-6%	2%	-5%	-8%	5%
Cc1ccc(C(=O)/C=C/c2ccc3ncccc3c2)cc1	3.8µM*	.	?	13%	13%	-19%
CCc1cc(C(=O)N2CCCC(CCC(=O)N3CCN(c4ccccn4)CC3)C2)no1 (centres undefined)	-4%	.	-4%	-3%	-19%	1%
O=C(Nc1ccc(-c2noc(-c3ccccc3F)n2)cc1)c1cccs1	?	14µM*	?	?	1.6µM*	?
CC(=O)Oc1ccc(/C=C2/C(=O)N(c3ccccc3)N=C2C)cc1	24µM*	.	1%	-3%	2%	-2%
CC(C)(C)Nc1nc2cc([N+](=O)[O-])ccc2o1	?	.	9%	0%	1%	8%
Cc1oc2cc3c(C(=O)N4CCCCC4)c(C)oc3cc2c1C(=O)N1CCCCC1	11µM*	-36%	?	18%	?	-4%
CCn1c(C(=O)N2CCC(C(=O)NCCc3ccc(C)cc3)CC2)cc2sccc21	-7%	-24%	.	.	.	.
Cc1ccccc1NC(=S)c1ccc2ccccc2n1	13µM*	.	?	23%	-2%	?
O=c1c2ccccc2oc2cc(OCc3ccc(F)cc3)cc(O)c12	6%	.	-1%	0%	7%	1%
O=C1c2ccccc2S(=O)(=O)N1Cc1nnc(-c2ccccc2Br)o1	21µM*	-6%	3%	8%	1%	10%
O=C1NC(=O)c2cc([N+](=O)[O-])ccc21	.	-7%	.	.	.	.
COc1ccccc1NC(=O)C(=O)Nc1ccc2c(c1)N(C(=O)C1CC1)CCC2	-6%	.	21%	29%	26%	0%
Nc1nc(-c2cc(-c3cccc4ccccc34)nc(N)n2)cc(-c2cccc3ccccc23)n1	.	3%[9.22 µM]	.	.	.	.
SMILES	FLuc counter	SMN2 splice enh	ELG1 genotox	NPC1 promoter act	Rab9 prom act	p53 reactivation
C[C@H](NC(=O)c1nc[nH]c1C(=O)NCC(=O)OCc1ccccc1)c1ccccc1	-2%	.	0%	3%	-1%	2%
COC(=O)C1=C(CN2CCc3ccccc32)NC(=O)NC1c1cc(C)ccc1C (centres undefined)	0%	4.5µM*	-3%	2%	-9%	-5%
COc1ccc(/C=C2\Oc3cc(OCC(=O)N4CCC[C@H]4C(=O)O)ccc3C2=O)cc1OC	1.3µM*	.	-1%	-2%	-3%	12%
Cc1oc(-c2ccc(Cl)cc2)nc1CN1CCCC(C(=O)NCc2ccccc2)C1 (centres undefined)	?	-18%	.	.	.	.
O=C1NC(c2cccc(Br)c2)=N/C1=C\c1ccco1	11µM*	-13%	16%	?	?	?
CC(=O)Nc1ccc(N/C=C/C(=O)c2ccc(C)o2)cc1	8.5µM*	-10%	?	4µM*	?	15%

Screens: PubChem, National Center for Advancing Translational Sciences (NCATS)
